Source: PubChem BioAssay (Tox21)
Where “and” joins values, the source holds several entries; their conditions need not be identical. Equal entries are not always repeated. Inconclusive results are not listed. Where a call stands in place of a potency, no number is given. Values without a mark were called inactive. Calls of active or inactive are those of the source. Calls come from the whole dose curve; as a rule, active = well fitted cell-killing curve with a large enough effect in the repeat runs; inconclusive = weak or mixed curves, or effect the other way; inactive = flat fitted curve, though single readings scatter.

Experiment: qHTS assay to identify small molecule antagonists of the androgen receptor (AR) signaling pathway using the MDA cell line in the presence of 0.5 nM R1881 - cell viability counter screen (AID 1259242); note: nearly all actives have a fitted effect of over 45% in size
Conditions: MDA-kb2 viability, CellTiter-Fluor protease fluorescence, 16 h; series mostly up to 92.4 µM; viability change, negative = cytotoxic: at the top concentration
Description: U.S. Tox21 Program National Center for Advancing Translational Sciences [NCATS] NIH Chemical Genomics Center [NCGC] U.S. Environmental Protection Agency [EPA] National Institutes of Environmental Health Sciences [NIEHS] National Toxicology Program [NTP] U.S. Food and Drug Administration [FDA] Tox21 Assay Overview: Androgen receptor (AR) is an important member of the nuclear receptor family. Its signaling plays a critical role in AR-dependent prostate cancer and other androgen related diseases. Considerable attention has been given in the past decades to develop methods to study and screen for the environmental chemicals that have the potential to interfere with metabolic homeostasis, reproduction, developmental and behavioral functions. Therefore AR binding assay for screening androgen antagonists can be used to identify potential endocrine disruptors. MDA-kb2 cells (from ATCC, deposited by Wilson et al.) were used to screen for AR inhibitors against Tox21 compound libraries. These cells are human breast carcinoma cells that were stably transfected with a luciferase reporter gene under control of the MMTV promoter that contains response elements for both androgen receptor (AR) and glucocorticoid receptor (GR). The current screening for identification of AR inhibitors against Tox21 libraries used lower concentration of (0.5 nM) R1881 as a stimulator. The cytotoxicity of the Tox21 compound libraries against MDA-kb2 cell line was tested by measuring live-cell protease activity using CellTiter-Fluor assay in the same wells.
Tox21 Assay Protocol Summary: MDA-kb2 cells (cells cultured without CO2) were dispensed at 3,000 cells/well in 4 uL of culture medium into white wall/solid-bottom 1536-well plates (Corning Life Sciences, Corning, NY) using a Multidrop Combi (ThermoFisher Scientific, Waltham, MA) dispenser. After the assay plates were incubated at a 37C and 0% CO2 for 5 hr, 23 nL of compounds dissolved in DMSO, positive controls or DMSO only was transferred to the assay plate by a Pintool station (Kalypsys, San Diego, CA). The transfer of compounds was followed by the addition of 1 uL of 0.5 nM (final concentration) agonist (R1881)/culture medium using a Flying Reagent Dispenser (FRD, Aurora Discovery, San Diego, CA). The plates were incubated at 37C and 0% CO2 for 16 hr. For cytotoxicity assay, 1 uL of CellTiter-Fluor reagent (Promega Corporation, Madison, WI) was added to each well using the FRD and after 30 min incubation at 37C and 0% CO2, The fluorescence intensity was measured using ViewLux plate reader (PerkinElmer, Shelton, CT).
Potency is the fitted concentration of half-maximal effect.

SMILES	Potency	viability change, negative = cytotoxic
Oc1ccc(OCc2ccccc2)cc1	inactive	–
O=C(O)c1ccc([N+](=O)[O-])cc1	inactive	–
C=C1C2CCC(C2)C1(C)C (stereo not given)	inactive	–
O=[N+]([O-])C(CO)(CO)CO	inactive	–
CCCCCC/C=C/CCCCCCCC(=O)O	inactive	–
Nc1cc(-c2ccncc2)c[nH]c1=O	inactive	–
CC(C)n1c(/C=C/[C@@H](O)C[C@@H](O)CC(=O)O)c(-c2ccc(F)cc2)c2ccccc21	inactive	–
C=CC(=O)OCCCCCCCC(C)C	inactive	–
COC(=O)c1ccccc1O	inactive	–
OCCOCCOCCOCCO	inactive	–
c1ccc2[nH]cnc2c1	inactive	–
CN(C)c1ccc(C(=N)c2ccc(N(C)C)cc2)cc1	48 µM (active) and 46.7 µM (active)	–
C/C=C(C)/C=C/C=C(C)C	inactive	–
OCC#CCO	inactive	–
Cc1ccc(C)c(C)c1	inactive	–
CC(=O)CCc1ccccc1	inactive	–
CCCCCCC(C)(C)S	inactive	–
COC(=O)Nc1nc2ccc(Sc3ccccc3)cc2[nH]1	inactive	–
CCCCCCCCCCCCOCC1CO1 (stereo not given)	inactive	–
O=S(=O)(Oc1ccc(Cl)cc1Cl)c1ccccc1	inactive	–

SMILES	Potency	viability change, negative = cytotoxic
CN(C)c1cccc(O)c1	inactive	–
CC(C)NCC(O)COc1cccc2ccccc12 (stereo not given)	inactive	–
CC1=C(/C=C/C(C)=C/C=C/C(C)=C/CO)C(C)(C)CCC1	inactive	–
CCCCNC(N)=O	inactive	–
NCCc1ccc(O)c(O)c1	–	-3.58% [at 42.5 µM]
Oc1c(Cl)cc(Cl)c(Cl)c1Cl	inactive	–
O=c1c(-c2ccc(O)cc2)coc2cc(O)ccc12	inactive	–
C=C(C)C(=O)OCCCCCC	inactive	–
CCOC(=O)/C=C\C(=O)OCC	inactive	–
CC(C)(N=C=O)c1cccc(C(C)(C)N=C=O)c1	inactive	–
O=C1CCCCC1	inactive	–
O=C(Oc1ccccc1)c1ccc(O)cc1	inactive	–
CCCCOCCO	inactive	–
COC(=O)c1ccc(C(=O)OC)cc1	–	0.661%
OC1CCCC1	inactive	–
O=C(Cl)c1c(Cl)c(Cl)c(C(=O)Cl)c(Cl)c1Cl	inactive	–
CS(=O)(=O)c1ccc([C@@H](O)[C@@H](CO)NC(=O)C(Cl)Cl)cc1	inactive	–
CC1(C)O[C@@H]2C[C@H]3[C@@H]4C[C@H](F)C5=CC(=O)CC[C@]5(C)[C@H]4[C@@H](O)C[C@]3(C)[C@]2(C(=O)CO)O1	inactive	–
Cc1ccc(N)c(S(=O)(=O)O)c1	inactive	–
NS(=O)(=O)c1cc2c(cc1Cl)NC=NS2(=O)=O	inactive	–
